Article PMC7862700, “An all-to-all approach to the identification of sequence-specific readers for epigenetic DNA modifications on cytosine”

Assays:
Assay in all cases: DAPPL (digital affinity profiling via proximity ligation, sequencing); 10 mM Tris-HCl pH 7.5, 50 mM NaCl, 1 mM DTT, 4% glycerol, room temperature, 30 min; GST-TFs on glutathione beads, 16-mer random dsDNA library, 0.1% formaldehyde crosslink after washing; high values mean tight binding
Conditions in all cases: protein: recombinant; tags: N-terminal GST; dsDNA, one strand shown
[1] = biological target: T1, FLI1 (Homo sapiens, UniProt Q01543 1-452)
T1 sequence: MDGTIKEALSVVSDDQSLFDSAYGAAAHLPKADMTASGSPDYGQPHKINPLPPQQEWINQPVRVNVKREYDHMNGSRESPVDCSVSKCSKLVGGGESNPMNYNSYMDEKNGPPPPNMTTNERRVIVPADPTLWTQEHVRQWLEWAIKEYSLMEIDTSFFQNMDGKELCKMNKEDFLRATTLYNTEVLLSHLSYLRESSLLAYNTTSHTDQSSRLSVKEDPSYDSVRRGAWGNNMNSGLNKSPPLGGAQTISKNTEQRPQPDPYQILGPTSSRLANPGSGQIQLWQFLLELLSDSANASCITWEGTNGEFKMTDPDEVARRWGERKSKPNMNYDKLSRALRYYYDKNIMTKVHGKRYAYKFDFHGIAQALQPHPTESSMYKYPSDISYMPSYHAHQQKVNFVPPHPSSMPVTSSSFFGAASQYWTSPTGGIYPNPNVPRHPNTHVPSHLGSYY
In short: (§1)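 Human transcription factors carrying a GST fusion were produced in yeast, bound to glutathione beads, tagged with DNA barcodes and pooled together with a tag-only sample. Each pool was held with 200 nmole of a random double-stranded 16-mer DNA library in Tris/NaCl/DTT/glycerol buffer for 30 min at room temperature, then washed, crosslinked in 0.1% formaldehyde, proximity-ligated with BsaI/T4 ligase (1 h, 37 °C), PCR-amplified and sequenced on an Illumina NextSeq500. Binding signal is the read frequency of each hexamer for a given factor divided by its frequency in the tag-only sample.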

[2] = biological target: T2, ELK1 (Homo sapiens, UniProt P19419 1-428)
T2 sequence: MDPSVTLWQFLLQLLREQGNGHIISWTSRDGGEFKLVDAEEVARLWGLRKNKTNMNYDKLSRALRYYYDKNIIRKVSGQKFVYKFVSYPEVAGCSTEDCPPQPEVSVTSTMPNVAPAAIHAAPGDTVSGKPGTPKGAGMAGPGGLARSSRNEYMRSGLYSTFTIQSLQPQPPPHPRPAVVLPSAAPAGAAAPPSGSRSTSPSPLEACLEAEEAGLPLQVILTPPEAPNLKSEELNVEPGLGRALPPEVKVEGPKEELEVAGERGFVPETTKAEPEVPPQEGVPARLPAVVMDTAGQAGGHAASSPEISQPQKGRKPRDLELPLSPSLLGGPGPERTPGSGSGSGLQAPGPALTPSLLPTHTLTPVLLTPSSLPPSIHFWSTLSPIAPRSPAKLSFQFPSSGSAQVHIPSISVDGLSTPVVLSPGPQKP
In short: as §1

[3] = biological target: T3, GABPA (Homo sapiens, UniProt Q06546 1-454)
T3 sequence: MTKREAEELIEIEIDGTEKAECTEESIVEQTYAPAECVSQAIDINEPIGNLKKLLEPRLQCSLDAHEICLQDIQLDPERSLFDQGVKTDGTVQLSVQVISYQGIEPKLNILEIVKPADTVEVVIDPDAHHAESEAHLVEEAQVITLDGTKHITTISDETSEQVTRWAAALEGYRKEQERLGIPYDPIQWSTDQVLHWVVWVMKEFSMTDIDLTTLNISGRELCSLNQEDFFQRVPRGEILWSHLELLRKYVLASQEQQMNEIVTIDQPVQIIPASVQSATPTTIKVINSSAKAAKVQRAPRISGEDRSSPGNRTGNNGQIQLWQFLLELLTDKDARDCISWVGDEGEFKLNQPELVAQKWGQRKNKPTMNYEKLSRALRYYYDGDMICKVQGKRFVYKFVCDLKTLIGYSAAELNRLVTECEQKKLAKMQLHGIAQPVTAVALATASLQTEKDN
In short: as §1

[4] = biological target: T4, ERG (Homo sapiens, UniProt P11308 1-479)
T4 sequence: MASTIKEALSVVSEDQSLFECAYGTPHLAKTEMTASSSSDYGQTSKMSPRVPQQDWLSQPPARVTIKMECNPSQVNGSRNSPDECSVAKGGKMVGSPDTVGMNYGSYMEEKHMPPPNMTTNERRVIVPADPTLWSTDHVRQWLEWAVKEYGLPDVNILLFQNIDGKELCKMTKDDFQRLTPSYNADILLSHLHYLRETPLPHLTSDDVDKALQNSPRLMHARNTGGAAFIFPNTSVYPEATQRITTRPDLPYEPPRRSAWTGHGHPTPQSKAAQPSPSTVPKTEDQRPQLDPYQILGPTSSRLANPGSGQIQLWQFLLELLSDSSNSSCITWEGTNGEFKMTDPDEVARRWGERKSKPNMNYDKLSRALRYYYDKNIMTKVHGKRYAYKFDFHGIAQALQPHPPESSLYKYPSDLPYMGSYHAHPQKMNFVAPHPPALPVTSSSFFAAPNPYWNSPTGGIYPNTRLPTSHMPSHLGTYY
In short: as §1

[5] = biological target: ELF1 (Homo sapiens, UniProt P32519 1-619)
In short: as §1

[6] = biological target: T5, EHF (Homo sapiens, UniProt Q9NZC4 1-300)
T5 sequence: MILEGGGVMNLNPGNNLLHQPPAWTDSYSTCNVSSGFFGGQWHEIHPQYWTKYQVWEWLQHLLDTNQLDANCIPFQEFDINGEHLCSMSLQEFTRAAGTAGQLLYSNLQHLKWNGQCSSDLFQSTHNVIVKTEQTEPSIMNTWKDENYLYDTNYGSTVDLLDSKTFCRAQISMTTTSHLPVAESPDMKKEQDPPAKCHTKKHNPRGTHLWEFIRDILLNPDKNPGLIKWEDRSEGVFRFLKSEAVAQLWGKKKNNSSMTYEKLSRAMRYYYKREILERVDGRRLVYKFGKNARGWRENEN
In short: as §1

[7] = biological target: SPI1 (Homo sapiens, UniProt P17947 1-270)
In short: as §1

[8] = biological target: SPIB (Homo sapiens, UniProt Q01892 1-262)
In short: as §1

[9] = biological target: T6, ELK3 (Homo sapiens, UniProt P41970 1-407)
T6 sequence: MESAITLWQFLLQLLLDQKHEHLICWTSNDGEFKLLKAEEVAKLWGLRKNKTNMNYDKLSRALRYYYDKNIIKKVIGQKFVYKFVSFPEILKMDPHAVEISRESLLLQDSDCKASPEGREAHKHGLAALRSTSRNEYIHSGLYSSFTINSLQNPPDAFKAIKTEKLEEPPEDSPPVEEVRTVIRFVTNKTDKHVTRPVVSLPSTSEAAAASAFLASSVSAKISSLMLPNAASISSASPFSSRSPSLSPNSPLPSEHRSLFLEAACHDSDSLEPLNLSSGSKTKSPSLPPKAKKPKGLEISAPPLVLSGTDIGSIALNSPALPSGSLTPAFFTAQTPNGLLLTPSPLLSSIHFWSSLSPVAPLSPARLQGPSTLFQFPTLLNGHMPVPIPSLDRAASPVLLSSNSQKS
In short: as §1

[10] = biological target: T7, FEV (Homo sapiens, UniProt Q99581 1-238)
T7 sequence: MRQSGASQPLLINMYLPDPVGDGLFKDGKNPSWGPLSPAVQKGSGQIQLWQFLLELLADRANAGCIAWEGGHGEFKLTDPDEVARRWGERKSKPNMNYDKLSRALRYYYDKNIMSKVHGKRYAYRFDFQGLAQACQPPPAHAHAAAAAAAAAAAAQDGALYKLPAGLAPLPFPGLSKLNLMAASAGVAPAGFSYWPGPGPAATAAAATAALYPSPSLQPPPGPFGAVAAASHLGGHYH
In short: as §1

[11] = biological target: ETV5 (Homo sapiens, UniProt P41161 1-510)
In short: as §1

[12] = biological target: T8, SPIC (Homo sapiens, UniProt Q8N5J4 1-248)
T8 sequence: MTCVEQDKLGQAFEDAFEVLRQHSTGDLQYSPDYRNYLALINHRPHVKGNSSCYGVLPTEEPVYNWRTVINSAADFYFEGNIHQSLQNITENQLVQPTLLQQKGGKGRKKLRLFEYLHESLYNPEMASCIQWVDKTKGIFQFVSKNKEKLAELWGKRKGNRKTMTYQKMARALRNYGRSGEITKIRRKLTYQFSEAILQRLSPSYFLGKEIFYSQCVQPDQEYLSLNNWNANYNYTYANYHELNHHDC
In short: as §1

[13] = biological target: ELF4 (Homo sapiens, UniProt Q99607 1-663)
In short: as §1

[14] = biological target: ETV1 (Homo sapiens, UniProt P50549 1-477)
In short: as §1

[15] = biological target: T9, ERF (Homo sapiens, UniProt P50548 1-548)
T9 sequence: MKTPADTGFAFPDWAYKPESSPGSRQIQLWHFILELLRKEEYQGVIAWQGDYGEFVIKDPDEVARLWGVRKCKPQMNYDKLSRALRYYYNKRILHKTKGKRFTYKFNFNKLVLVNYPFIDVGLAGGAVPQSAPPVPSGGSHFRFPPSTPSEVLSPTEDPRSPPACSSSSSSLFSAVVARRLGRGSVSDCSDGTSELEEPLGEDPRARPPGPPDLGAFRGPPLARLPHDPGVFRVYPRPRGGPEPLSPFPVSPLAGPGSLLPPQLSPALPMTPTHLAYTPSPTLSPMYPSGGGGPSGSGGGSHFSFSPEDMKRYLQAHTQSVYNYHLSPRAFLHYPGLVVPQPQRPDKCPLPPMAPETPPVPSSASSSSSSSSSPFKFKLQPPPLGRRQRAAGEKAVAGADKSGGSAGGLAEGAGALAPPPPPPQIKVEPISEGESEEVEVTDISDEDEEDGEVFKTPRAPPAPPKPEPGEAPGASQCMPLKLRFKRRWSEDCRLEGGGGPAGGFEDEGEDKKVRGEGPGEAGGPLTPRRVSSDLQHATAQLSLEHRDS
In short: as §1

[16] = biological target: T10, ETV3L (Homo sapiens, UniProt Q6ZN32 1-361)
T10 sequence: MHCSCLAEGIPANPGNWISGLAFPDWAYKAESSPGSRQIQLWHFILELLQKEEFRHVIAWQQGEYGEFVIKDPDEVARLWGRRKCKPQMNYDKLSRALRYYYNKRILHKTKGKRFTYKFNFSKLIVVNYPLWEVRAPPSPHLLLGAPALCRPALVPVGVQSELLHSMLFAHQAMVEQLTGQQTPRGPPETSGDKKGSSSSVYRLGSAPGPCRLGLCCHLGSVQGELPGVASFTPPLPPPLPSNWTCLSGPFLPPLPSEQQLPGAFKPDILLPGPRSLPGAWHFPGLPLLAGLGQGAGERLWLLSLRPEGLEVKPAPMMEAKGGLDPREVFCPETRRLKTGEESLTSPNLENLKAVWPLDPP
In short: as §1

[17] = biological target: T11, ETS2 (Homo sapiens, UniProt P15036 1-469)
T11 sequence: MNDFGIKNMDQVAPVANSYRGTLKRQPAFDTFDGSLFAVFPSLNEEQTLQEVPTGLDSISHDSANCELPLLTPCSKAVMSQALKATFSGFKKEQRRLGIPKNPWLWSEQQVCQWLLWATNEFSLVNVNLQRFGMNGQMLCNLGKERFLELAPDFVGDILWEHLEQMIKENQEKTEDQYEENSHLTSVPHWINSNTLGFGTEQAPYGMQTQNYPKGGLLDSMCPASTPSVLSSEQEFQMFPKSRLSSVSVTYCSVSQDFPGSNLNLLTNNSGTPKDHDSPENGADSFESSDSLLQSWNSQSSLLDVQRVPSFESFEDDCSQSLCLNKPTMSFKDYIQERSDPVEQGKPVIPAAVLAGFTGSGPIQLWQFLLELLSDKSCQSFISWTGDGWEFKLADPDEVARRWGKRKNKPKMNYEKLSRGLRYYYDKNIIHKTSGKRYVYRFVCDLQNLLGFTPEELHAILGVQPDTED
In short: as §1

[18] = biological target: T12, SPDEF (Homo sapiens, UniProt O95238 1-335)
T12 sequence: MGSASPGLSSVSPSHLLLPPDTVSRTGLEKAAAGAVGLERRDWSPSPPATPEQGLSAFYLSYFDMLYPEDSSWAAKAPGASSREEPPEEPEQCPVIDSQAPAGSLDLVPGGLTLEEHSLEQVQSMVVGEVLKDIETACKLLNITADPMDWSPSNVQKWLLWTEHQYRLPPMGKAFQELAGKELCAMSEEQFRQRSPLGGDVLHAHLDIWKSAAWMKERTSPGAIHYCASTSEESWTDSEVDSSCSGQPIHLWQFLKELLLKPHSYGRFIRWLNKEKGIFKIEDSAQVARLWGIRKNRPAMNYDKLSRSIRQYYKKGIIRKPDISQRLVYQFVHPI
In short: as §1

[19] = biological target: T13, ETV3 (Homo sapiens, UniProt P41162-2 1-143)
T13 sequence: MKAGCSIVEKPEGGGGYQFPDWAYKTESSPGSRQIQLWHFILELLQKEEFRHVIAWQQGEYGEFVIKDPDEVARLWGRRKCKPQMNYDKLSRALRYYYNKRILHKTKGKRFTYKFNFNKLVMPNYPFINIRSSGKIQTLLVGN
In short: as §1

[20] = biological target: ETV6 (Homo sapiens, UniProt P41212 1-452)
In short: as §1

Sequence of ETV1 (P50549 whole entry): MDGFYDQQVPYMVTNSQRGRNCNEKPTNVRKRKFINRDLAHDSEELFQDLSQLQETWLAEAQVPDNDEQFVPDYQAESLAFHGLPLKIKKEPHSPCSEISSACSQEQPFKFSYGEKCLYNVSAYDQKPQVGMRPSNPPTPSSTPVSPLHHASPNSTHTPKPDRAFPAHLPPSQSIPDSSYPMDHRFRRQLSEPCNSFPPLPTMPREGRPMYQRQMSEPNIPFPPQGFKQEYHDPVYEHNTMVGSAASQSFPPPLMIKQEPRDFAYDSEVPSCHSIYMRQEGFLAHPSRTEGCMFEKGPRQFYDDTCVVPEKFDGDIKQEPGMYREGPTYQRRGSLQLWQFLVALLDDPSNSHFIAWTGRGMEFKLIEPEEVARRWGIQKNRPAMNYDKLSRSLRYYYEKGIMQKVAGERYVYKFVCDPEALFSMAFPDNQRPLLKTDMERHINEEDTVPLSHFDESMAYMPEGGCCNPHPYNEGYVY
Sequence of SPIB (Q01892 whole entry): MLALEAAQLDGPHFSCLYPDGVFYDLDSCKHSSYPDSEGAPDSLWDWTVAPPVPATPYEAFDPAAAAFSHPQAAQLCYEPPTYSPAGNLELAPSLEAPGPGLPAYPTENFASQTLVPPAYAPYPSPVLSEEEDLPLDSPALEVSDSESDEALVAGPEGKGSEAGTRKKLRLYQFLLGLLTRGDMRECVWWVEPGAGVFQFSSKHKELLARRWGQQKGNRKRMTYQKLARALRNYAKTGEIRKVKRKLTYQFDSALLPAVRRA
Sequence of ELF4 (Q99607 whole entry): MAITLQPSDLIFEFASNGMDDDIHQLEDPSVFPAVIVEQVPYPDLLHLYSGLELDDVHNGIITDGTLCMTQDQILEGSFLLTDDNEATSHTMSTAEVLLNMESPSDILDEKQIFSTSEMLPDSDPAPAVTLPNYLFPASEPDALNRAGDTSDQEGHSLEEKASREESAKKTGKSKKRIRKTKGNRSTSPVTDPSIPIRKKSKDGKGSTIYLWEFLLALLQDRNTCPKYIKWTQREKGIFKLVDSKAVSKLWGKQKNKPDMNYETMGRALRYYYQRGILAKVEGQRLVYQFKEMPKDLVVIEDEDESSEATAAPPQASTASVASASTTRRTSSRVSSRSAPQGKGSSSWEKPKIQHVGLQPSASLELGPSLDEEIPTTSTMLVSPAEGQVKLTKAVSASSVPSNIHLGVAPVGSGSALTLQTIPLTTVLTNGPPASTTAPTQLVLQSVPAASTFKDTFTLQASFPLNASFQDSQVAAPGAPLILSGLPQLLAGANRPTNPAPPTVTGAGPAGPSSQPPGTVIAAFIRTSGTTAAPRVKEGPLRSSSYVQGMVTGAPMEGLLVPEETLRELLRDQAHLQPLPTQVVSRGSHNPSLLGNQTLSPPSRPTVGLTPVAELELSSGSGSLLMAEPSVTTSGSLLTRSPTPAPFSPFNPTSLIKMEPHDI
Sequence of ETV5 (P41161 whole entry): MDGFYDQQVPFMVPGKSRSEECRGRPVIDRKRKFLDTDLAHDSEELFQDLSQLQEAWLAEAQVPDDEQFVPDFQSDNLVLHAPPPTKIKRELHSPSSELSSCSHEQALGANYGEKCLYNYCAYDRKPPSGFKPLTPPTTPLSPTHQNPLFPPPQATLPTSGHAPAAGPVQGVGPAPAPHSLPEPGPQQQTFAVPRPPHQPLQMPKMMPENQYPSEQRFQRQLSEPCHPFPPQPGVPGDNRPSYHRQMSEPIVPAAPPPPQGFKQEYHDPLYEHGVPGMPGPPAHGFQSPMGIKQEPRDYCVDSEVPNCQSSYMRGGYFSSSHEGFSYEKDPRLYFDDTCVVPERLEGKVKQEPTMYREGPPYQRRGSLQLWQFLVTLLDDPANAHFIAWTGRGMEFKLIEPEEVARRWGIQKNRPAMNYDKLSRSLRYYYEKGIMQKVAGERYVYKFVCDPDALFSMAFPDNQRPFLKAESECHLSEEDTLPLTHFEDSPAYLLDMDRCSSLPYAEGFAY
Sequence of ELF1 (P32519 whole entry): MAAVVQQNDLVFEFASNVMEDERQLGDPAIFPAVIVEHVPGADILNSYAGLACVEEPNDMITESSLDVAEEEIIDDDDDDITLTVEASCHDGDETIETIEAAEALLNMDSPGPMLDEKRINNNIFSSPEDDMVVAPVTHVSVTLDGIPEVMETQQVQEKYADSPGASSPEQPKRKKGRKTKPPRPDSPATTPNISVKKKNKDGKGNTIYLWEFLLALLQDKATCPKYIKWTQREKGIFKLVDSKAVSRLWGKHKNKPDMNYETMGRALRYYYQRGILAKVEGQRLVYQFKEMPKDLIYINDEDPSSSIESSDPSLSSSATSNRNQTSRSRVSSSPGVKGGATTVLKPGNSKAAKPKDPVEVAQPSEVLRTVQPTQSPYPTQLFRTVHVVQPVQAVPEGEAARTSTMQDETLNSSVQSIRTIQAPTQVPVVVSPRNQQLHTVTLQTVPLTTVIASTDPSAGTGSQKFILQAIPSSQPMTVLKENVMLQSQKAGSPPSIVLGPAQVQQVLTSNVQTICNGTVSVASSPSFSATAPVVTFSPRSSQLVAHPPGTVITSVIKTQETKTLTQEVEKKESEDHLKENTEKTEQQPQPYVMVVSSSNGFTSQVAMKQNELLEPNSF
Sequence of ETV6 (P41212 whole entry): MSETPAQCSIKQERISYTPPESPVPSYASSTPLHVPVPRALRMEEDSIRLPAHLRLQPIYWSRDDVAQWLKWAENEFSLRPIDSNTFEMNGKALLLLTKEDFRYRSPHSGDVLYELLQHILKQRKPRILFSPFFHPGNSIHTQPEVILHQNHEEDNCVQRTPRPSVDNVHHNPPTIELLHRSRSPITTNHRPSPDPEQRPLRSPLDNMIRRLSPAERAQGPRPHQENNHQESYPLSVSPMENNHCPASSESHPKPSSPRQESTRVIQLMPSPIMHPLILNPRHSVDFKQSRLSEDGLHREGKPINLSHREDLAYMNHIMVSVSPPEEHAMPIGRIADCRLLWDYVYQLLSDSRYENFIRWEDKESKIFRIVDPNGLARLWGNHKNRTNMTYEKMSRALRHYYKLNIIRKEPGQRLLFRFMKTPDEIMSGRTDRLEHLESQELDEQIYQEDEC

What does the source list for ATGGTG?
binding signal [1]: 1.17 fold enrichment (6-mer frequency, TF over GST control); binding signal [2]: 1.27 fold enrichment (6-mer frequency, TF over GST control); binding signal [3]: 1.1 fold enrichment (6-mer frequency, TF over GST control); binding signal [4]: 1.19 fold enrichment (6-mer frequency, TF over GST control); binding signal [5]: 1.13 fold enrichment (6-mer frequency, TF over GST control); binding signal [6]: 1.17 fold enrichment (6-mer frequency, TF over GST control); binding signal [7]: 1.07 fold enrichment (6-mer frequency, TF over GST control); binding signal [8]: 1.01 fold enrichment (6-mer frequency, TF over GST control); binding signal [9]: 1.02 fold enrichment (6-mer frequency, TF over GST control); binding signal [10]: 1.06 fold enrichment (6-mer frequency, TF over GST control); binding signal [11]: 1.18 fold enrichment (6-mer frequency, TF over GST control); binding signal [12]: 1.2 fold enrichment (6-mer frequency, TF over GST control); binding signal [13]: 1.14 fold enrichment (6-mer frequency, TF over GST control); binding signal [14]: 1.11 fold enrichment (6-mer frequency, TF over GST control); binding signal [15]: 1.13 fold enrichment (6-mer frequency, TF over GST control); binding signal [16]: 1.04 fold enrichment (6-mer frequency, TF over GST control); binding signal [17]: 1.14 fold enrichment (6-mer frequency, TF over GST control); binding signal [18]: 1.14 fold enrichment (6-mer frequency, TF over GST control); binding signal [19]: 1.04 fold enrichment (6-mer frequency, TF over GST control); binding signal [20]: 1.11 fold enrichment (6-mer frequency, TF over GST control)
